# In publication PMC5700166:
# Changes are numbered by the printed parent chain.
# Tests used:
# Experiment in all cases: protein-binding microarray (PBM); PBM: ~300 nM protein, 6 mM HEPES pH 7.8, 80 mM KCl, 0.5 mM EDTA, 0.5 mM EGTA, 6% glycerol, 35 ng/ul poly-dIdC, 1% milk, 1 h, room temperature; Ap Aiptasia and Nv Nematostella (sea anemones) / Co Capsaspora / Aq Amphimedon (sponge) / Dm Drosophila / Hu human; RHD is the Rel homology domain; high values mean tight binding
# Conditions in all cases: dsDNA, one strand shown
# [1] = target: T1, GST-Nv-NF-kB (Cys allele) (Nematostella vectensis, UniProt E5G601 2-411)
# T1 sequence: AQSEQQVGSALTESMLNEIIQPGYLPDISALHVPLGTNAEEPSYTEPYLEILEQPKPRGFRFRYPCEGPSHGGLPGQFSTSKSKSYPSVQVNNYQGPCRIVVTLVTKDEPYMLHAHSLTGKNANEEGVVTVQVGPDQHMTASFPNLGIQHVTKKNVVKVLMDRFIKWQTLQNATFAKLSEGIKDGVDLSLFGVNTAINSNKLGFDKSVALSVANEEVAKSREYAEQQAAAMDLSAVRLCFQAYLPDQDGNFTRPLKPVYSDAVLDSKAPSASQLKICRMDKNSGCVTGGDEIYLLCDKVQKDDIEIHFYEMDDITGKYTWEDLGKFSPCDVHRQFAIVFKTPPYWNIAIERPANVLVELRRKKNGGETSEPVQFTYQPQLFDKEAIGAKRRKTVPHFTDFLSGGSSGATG
# GST-Dm-Relish = target: T2, GST-Dm-Relish (Drosophila melanogaster, UniProt Q94527 99-473)
# T2 sequence: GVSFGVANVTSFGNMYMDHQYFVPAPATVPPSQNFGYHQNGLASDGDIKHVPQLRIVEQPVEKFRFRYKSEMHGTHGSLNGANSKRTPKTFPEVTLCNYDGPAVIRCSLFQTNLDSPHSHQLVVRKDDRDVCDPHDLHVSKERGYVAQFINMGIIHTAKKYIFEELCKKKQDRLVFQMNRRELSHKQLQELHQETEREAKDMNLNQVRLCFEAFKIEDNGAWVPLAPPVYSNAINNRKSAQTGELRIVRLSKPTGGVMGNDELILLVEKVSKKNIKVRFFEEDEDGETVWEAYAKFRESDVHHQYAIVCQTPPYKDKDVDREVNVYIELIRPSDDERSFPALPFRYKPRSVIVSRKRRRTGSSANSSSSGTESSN
# GST-Aq-NF-kB = target: T3, GST-Aq-NF-kB (Amphimedon queenslandica, UniProt A9Y5G7 2-389)
# T3 sequence: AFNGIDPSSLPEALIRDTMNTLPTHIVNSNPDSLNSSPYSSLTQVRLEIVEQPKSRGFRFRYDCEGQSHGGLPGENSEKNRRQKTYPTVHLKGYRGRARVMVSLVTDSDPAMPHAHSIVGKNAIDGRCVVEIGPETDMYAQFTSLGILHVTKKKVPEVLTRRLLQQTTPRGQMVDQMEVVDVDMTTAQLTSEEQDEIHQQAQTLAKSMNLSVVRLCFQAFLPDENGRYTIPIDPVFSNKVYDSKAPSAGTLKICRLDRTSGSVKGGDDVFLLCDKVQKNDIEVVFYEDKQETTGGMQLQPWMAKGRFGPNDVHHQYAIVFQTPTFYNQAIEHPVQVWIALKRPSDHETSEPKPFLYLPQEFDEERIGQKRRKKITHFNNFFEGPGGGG
# GST-Co-NF-kB = target: T4, GST-Co-NF-kB (Capsaspora owczarzaki, UniProt F1ARL5 200-546)
# T4 sequence: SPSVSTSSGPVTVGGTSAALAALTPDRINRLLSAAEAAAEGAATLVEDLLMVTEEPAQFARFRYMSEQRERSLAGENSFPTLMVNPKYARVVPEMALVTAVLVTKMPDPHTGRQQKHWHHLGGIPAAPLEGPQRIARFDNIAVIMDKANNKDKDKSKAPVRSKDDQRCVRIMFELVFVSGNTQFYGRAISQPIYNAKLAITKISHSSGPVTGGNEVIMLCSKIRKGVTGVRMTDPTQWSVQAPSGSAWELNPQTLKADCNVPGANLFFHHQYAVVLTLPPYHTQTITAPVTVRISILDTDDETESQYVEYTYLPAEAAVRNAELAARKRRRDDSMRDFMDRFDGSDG
# [2] = target: T5, GST-Nv-NF-kB (Ser allele) (Nematostella vectensis, UniProt A7UNT2 2-411)
# T5 sequence: T1 sequence with Q21R, C66S, S207N, E215Q, V217A, E225K, A268E, D399E
Sequence,binding signal [1],binding signal (GST-Dm-Relish),binding signal (GST-Aq-NF-kB),binding signal (GST-Co-NF-kB),binding signal [2]
CCGATTAACATCAGAAATTACCATGATGTTAATCGGGTCTTGATTCGCTTGACGCTGCTG,1.45 z-score,2.33 z-score,1.16 z-score,–,–
CCGATTAACATCATTATGGGAAATGATGTTAATCGGGTCTTGATTCGCTTGACGCTGCTG,2.63 z-score,–,1.44 z-score,2.21 z-score,–
CCGATTAACATCAGGAGTATCCCTGATGTTAATCGGGTCTTGATTCGCTTGACGCTGCTG,–,–,3.53 z-score,1.01 z-score,–
CCGATTAACATCAGGAAAAAACCTGATGTTAATCGGGTCTTGATTCGCTTGACGCTGCTG,1.77 z-score,3.66 z-score,3.37 z-score,–,2.77 z-score
CCGATTAACATCAGGAATCTACCTGATGTTAATCGGGTCTTGATTCGCTTGACGCTGCTG,1.61 z-score,2.24 z-score,3.42 z-score,–,–
CCGATTAACATCAGACATGGGAATGATGTTAATCGGGTCTTGATTCGCTTGACGCTGCTG,1.46 z-score,–,1.94 z-score,2.4 z-score,–
CCGATTAACATCATTTCCCAAAATGATGTTAATCGGGTCTTGATTCGCTTGACGCTGCTG,2.55 z-score,1.36 z-score,1.26 z-score,1.54 z-score,–
CCGATTAACATCACATGTGGGAATGATGTTAATCGGGTCTTGATTCGCTTGACGCTGCTG,1.34 z-score,–,2.05 z-score,2.62 z-score,–
CCGATTAACATCAAGGAAAAACCTGATGTTAATCGGGTCTTGATTCGCTTGACGCTGCTG,1.07 z-score,2.61 z-score,3.09 z-score,–,–
CCGATTAACATCAGGAATATACCTGATGTTAATCGGGTCTTGATTCGCTTGACGCTGCTG,1.47 z-score,1.86 z-score,1.69 z-score,–,–
CCGATTAACATCATTGGGAAAAATGATGTTAATCGGGTCTTGATTCGCTTGACGCTGCTG,2.44 z-score,–,1.92 z-score,3.75 z-score,–
CCGATTAACATCAGGAAAAGTCCTGATGTTAATCGGGTCTTGATTCGCTTGACGCTGCTG,1.25 z-score,2.98 z-score,3.07 z-score,–,–
CCGATTAACATCACAAATGGGAATGATGTTAATCGGGTCTTGATTCGCTTGACGCTGCTG,1.95 z-score,1.56 z-score,2.36 z-score,1.92 z-score,–
CCGATTAACATCAAAATATTCCGTGATGTTAATCGGGTCTTGATTCGCTTGACGCTGCTG,–,–,1.1 z-score,1.07 z-score,–
CCGATTAACATCAAATTGGGAAATGATGTTAATCGGGTCTTGATTCGCTTGACGCTGCTG,2.55 z-score,–,1.16 z-score,1.89 z-score,–
CCGATTAACATCAGGGATCGCCCTGATGTTAATCGGGTCTTGATTCGCTTGACGCTGCTG,1.19 z-score,3.26 z-score,4.24 z-score,–,–
CCGATTAACATCAGGAATGTACCTGATGTTAATCGGGTCTTGATTCGCTTGACGCTGCTG,1.98 z-score,4.93 z-score,3.14 z-score,–,–
CCGATTAACATCACTTTGGGAAATGATGTTAATCGGGTCTTGATTCGCTTGACGCTGCTG,1.89 z-score,–,1.28 z-score,2.05 z-score,–
CCGATTAACATCAGGTAATTTACTGATGTTAATCGGGTCTTGATTCGCTTGACGCTGCTG,1.68 z-score,5.32 z-score,2.13 z-score,1.89 z-score,–
CCGATTAACATCAGGAAATTTCCTGATGTTAATCGGGTCTTGATTCGCTTGACGCTGCTG,1.72 z-score,1.75 z-score,3.27 z-score,–,–
CCGATTAACATCAATTGGGAAATTGATGTTAATCGGGTCTTGATTCGCTTGACGCTGCTG,3.36 z-score,1.48 z-score,1.63 z-score,1.8 z-score,3.48 z-score
CCGATTAACATCAACTTTGGGAATGATGTTAATCGGGTCTTGATTCGCTTGACGCTGCTG,1.04 z-score,–,1.56 z-score,1.7 z-score,–
CCGATTAACATCACATTGGGAAATGATGTTAATCGGGTCTTGATTCGCTTGACGCTGCTG,2.26 z-score,1.18 z-score,1.18 z-score,2.31 z-score,–
